Common to all, as to type: functional
Test [1] has as its system Plasmodium falciparum. Nature of the test: GSK_TCMDC: Inhibition of Plasmodium falciparum 3D7 in whole red blood cells, using parasite LDH activity as an index of growth. Test compounds present at 2uM.
The subject of test [2] is Plasmodium falciparum. As to the kind of experiment: GSK_TCMDC: Inhibition of Plasmodium falciparum Dd2 in whole red blood cells, using parasite LDH activity as an index of growth. Test compounds present at 2uM.
The test system of a further test is HepG2. Nature of the test: GSK_TCMDC: Percent inhibition of human HepG2 cell line. Test compounds present at 10uM.

Here are results for 20 molecules from ChEMBL document CHEMBL1157539, “Thousands of chemical starting points for antimalarial lead identification” (Nature, 2010).

Usually Inhibition stands for how much of the control response was suppressed. Low values mean a weak effect, high ones a strong effect. `Cc1ccc(NC(=O)Nc2ccc(Cl)cc2)cc1-c1ccc(C(=O)Nc2ccncc2)cc1`: the Inhibition stood at 99% with Plasmodium falciparum [1], 63% with Plasmodium falciparum [2] and 54% with HepG2.

For the molecule `CC(C)N(CCOc1ccc2c(c1)N(C(=O)Nc1cc(Br)cc(C(F)(F)F)c1)CC2)C(C)C.O=C(O)C(F)(F)F`, the Inhibition stood at 100% in the test on Plasmodium falciparum [1], 100% in the test on Plasmodium falciparum [2] and 8% with HepG2.

On to `Cc1cc(F)ccc1[C@H]1CNCCN1C(=O)N(C)C(C)(C)c1cc(C(F)(F)F)cc(C(F)(F)F)c1.Cl`, for which the Inhibition was determined as 100% in the test with Plasmodium falciparum [1], 100% with Plasmodium falciparum [2] and 24% in the test with HepG2.

As to `Cl.c1ccc2c(Nc3ccc(Cc4ccc(Nc5c6ccccc6nc6ccccc56)cc4)cc3)c3ccccc3nc2c1`, the values for the Inhibition in the test with Plasmodium falciparum [1], in the test with Plasmodium falciparum [2] and in the test with HepG2 were 100%, 100% and 93%, respectively.

In the case of `O=C(NCC(c1ccc(C(F)(F)F)cc1)N1CCCC1)c1cc(-c2ccncc2)c(-c2cccc(O)c2)o1.O=C(O)C(F)(F)F` (stereo not given), the figures for the Inhibition in the test with Plasmodium falciparum [1], in the test on Plasmodium falciparum [2] and with HepG2 were 95%, 53% and 9%, respectively.

For `COc1ccc(NC(=O)NCC2CCCN(CCCCCNC(=O)/C=C/c3ccc(Cl)c(Cl)c3)C2)c(OC)c1` (stereo not given), the Inhibition with Plasmodium falciparum [1] came to 95%; in the test with Plasmodium falciparum [2], 0%; with HepG2, 8%.

As for `COc1cc2nc(N3CCN(C(=O)c4ccc(N(C(=O)OC(C)(C)C)C(=O)OC(C)(C)C)cc4)CC3)nc(N)c2cc1OC`, the Inhibition in the test on Plasmodium falciparum [1] is reported as 96%; in the test with Plasmodium falciparum [2], 19%; in the test with HepG2 it was 12%.

As to `CCCCN(CCCC)Cc1cc(Nc2ccnc3cc(Cl)ccc23)ccc1O.Cl`, the Inhibition with Plasmodium falciparum [1] was found to be 100%; with Plasmodium falciparum [2] it was 87%; with HepG2, 67%.

For the molecule `CNC(=O)c1cnc(Nc2ccc(N3CCN(C)CC3)cc2)nc1Nc1ccccc1OC.O=C(O)C(F)(F)F`, the Inhibition with Plasmodium falciparum [1] is recorded as 100%; in the test with Plasmodium falciparum [2], 84%; in the test on HepG2, 8%.

For the molecule `COc1ccc(-c2ccc(NC(=O)c3ccc(C#N)cc3)c(F)c2)cc1CN(C)CCN(C)C.O=C(O)C(F)(F)F`, the Inhibition in the test with Plasmodium falciparum [1] amounted to 88%; with Plasmodium falciparum [2] it was 0%; in the test on HepG2, 24%.

As for `O=C(CCC1CCCCC1=O)c1ccccc1` (stereo not given), the results for the Inhibition with Plasmodium falciparum [1], in the test on Plasmodium falciparum [2] and with HepG2 were 91%, 3% and 0%, respectively.

Turning to `CC1(C)NC(=N)N=C(NOCC=Cc2ccccc2)N1`, the Inhibition with Plasmodium falciparum [1] turned out to be 98%; in the test on Plasmodium falciparum [2] it was 2%; with HepG2, 35%.

Regarding `CCOC(=O)c1ccc(NC(=O)Nc2cccc(-c3ccc(-c4nc5cc(F)ccc5[nH]4)cc3)c2)cc1`, the Inhibition is 100% in the test with Plasmodium falciparum [1], 97% with Plasmodium falciparum [2] and 40% in the test on HepG2.

`COc1cccc(CNc2noc(-c3c(-c4ccccc4)noc3C)n2)c1OC`: the Inhibition in the test with Plasmodium falciparum [1] was found to be 97%; with Plasmodium falciparum [2], 86%; in the test with HepG2 it was 0%.

Take `O=C(Nc1ccc(-c2ccccc2)s1)N[C@H]1CCN(Cc2ccc(OCCCN3CCCCC3)cc2)C1`: the Inhibition with Plasmodium falciparum [1] is reported as 100%; in the test on Plasmodium falciparum [2], 40%; in the test on HepG2 it was 5%.

As to `COc1ccc2c(NN=Cc3ccccn3)ccnc2c1`, the Inhibition in the test with Plasmodium falciparum [1] was determined as 100%; with Plasmodium falciparum [2], 96%; in the test with HepG2 it was 14%.

Regarding `CC(=O)N[C@H](C(=O)Nc1ccc(-c2ccc(-c3nc4cc(C(F)(F)F)ccc4[nH]3)s2)cc1)C(C)C`, the Inhibition in the test with Plasmodium falciparum [1] is given as 88%; with Plasmodium falciparum [2] it was 61%; in the test on HepG2, 42%.

Take `COc1cc2c(cc1OC)C(C(=O)Nc1cc(OC)c(OC)c(OC)c1)C(c1ccc(SC)cc1)N(C)C2=O` (stereo not given): the Inhibition with Plasmodium falciparum [1] is listed as 97%; in the test on Plasmodium falciparum [2] it was 64%; with HepG2, 14%.

On to `CCN(CC)CCOc1c(Cl)cc(Cl)cc1CNCCCNc1cc(=O)c2ccccc2[nH]1`, for which the Inhibition was 97% in the test with Plasmodium falciparum [1], 6% with Plasmodium falciparum [2] and 11% in the test on HepG2.

With `FC(F)(F)c1ccc2[nH]ccc(=NN=Cc3ccc(Cl)cc3)c2c1`, the values for the Inhibition in the test with Plasmodium falciparum [1], with Plasmodium falciparum [2] and in the test with HepG2 were 100%, 53% and 5%, respectively.
